Results as given in PubChem BioAssay.
The source made the active and inactive calls.

Legend:
[1] = binders of probe aFSTL3 on microarray, primary screen, stem cell growth factor project, biochemical, small-molecule microarray, fluorescence 635/667 (AID 1064); conditions: higher = more signal;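 further: measures binding of the biotinylated anti-FSTL3 antibody to printed compounds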
[2] = binders from COS7 lysate, DM2A8 probe, primary screen, torsin A project, cell lysate, small-molecule microarray, fluorescence 635/667 (AID 1065); conditions: higher = more signal, COS7 lysate expressing mutant human TOR1A
[3] = binders of probe aFGF2 on microarray, primary screen, stem cell growth factor project, biochemical, small-molecule microarray, fluorescence 635/667 (AID 1067); conditions: higher = more signal;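 further: measures binding of biotinylated aFGF2 protein to printed compounds on slides; z-score merges feature fluorescence and signal-to-noise across triplicate slides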
[4] = binders of probe aFGF10 on microarray, primary screen, stem cell growth factor project, biochemical, small-molecule microarray, fluorescence 635/667 (AID 1071); conditions: higher = more signal;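 further: score merges 667 nm spot intensity and signal to noise from triplicate slides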
[5] = target: Neurogenic locus notch homolog protein 2 (Homo sapiens) (UniProt Q04721); experiment: Notch2 binders on small-molecule microarrays, primary screen, biochemical, small-molecule microarray, 635 nm fluorescence, stem cell growth factors (AID 1073); conditions: Notch2 binding, higher = more signal
[6] = target: Pro-neuregulin-1, membrane-bound isoform (Homo sapiens) (UniProt Q02297); experiment: NRG1 binders on small-molecule microarrays, primary screen, psychiatric disease protein project, biochemical, small-molecule microarray, fluorescence 635/667 (AID 1075); conditions: NRG1 binding, 635 nm fluorescence, higher = more signal;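 further: score combines 667 nm spot fluorescence with signal to noise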
[7] = test system: Neuregulin-1 EGF-like domain; experiment: binders of neuregulin-1 EGF-like domain, primary screen, biochemical, small-molecule microarray, 635 nm fluorescence (AID 1081); conditions: small-molecule microarray binding, higher = more signal;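 further: binding of the protein to compounds printed on small-molecule microarray slides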
[8] = FRG1 promoter luciferase signal modulators, primary screen, FRG1 inhibition for FSHD, cell-based, C2C12 myotubes, firefly/Renilla luciferase, luminescence (AID 1084); conditions: higher = more signal, called active from +8 up or from −8 down
[9] = binders of probe aFST on microarray, primary screen, stem cell growth factor project, biochemical, small-molecule microarray, fluorescence 635/667 (AID 1086); conditions: higher = more signal;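 further: score merges 667 nm fluorescence with signal-to-noise of each printed compound spot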
[10] = binders of probe aHhip on microarray, primary screen, stem cell growth factor project, biochemical, small-molecule microarray, fluorescence 635/667 (AID 1087); conditions: higher = more signal;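 further: score merges spot fluorescence at 667nm with spot signal to noise ratio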
[11] = test system: PRMT1 (protein arginine N-methyltransferase 1); experiment: PRMT1 binders on small-molecule microarrays, primary screen, biochemical, small-molecule microarray, 635 nm fluorescence (AID 1088); conditions: small-molecule microarray binding, higher = more signal;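 further: binding of Prmt1 protein to compounds spotted on small-molecule microarray slides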
[12] = yeast growth modulation, basal conditions, primary screen, YJM789 clinical isolate, OD600, 24 h (AID 1089);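 further: growth of clinical yeast isolate S. cerevisiae YJM 789 seeded 1000 cells per well; test concentration not given here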; conditions: S. cerevisiae YJM789 growth, higher = more signal, called active from +8 up or from −8 down
[13] = fission yeast growth modulation, primary screen, strain 972, OD600, 24 h, no modulator (AID 1090);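 further: basal condition with compound alone and no growth modifier present; test concentration not given here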; conditions: S. pombe 972 growth, higher = more signal, called active from +8 up or from −8 down
[14] = S. cerevisiae growth modulation with rapamycin, primary screen, strain BY4716, OD600, 96 h (AID 1091); conditions: higher = more signal, called active from +8 up or from −8 down; further: test concentration not given here
[15] = target: Torsin-1A-interacting protein 2 (Homo sapiens) (UniProt Q8NFQ8); experiment: LULL1 binders on small-molecule microarray, primary screen, cell lysate, human LULL1 lysate, 635/667 nm fluorescence (AID 1092); conditions: hLULL1 lysate binding, 635 nm fluorescence, higher = more signal;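 further: probe is lysate of COS7 cells overexpressing human LULL1; score merges per-feature 667 nm fluorescence with signal-to-noise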
[16] = E. coli growth modulation, two-sided OD650, primary screen, E. coli filamentation project, strain DRC41, 24 h (AID 1093); conditions: OD650, 24 h, higher = more signal, called active from +8 up or from −8 down;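 further: MC1000 strain lacking acrAB efflux and sulA so SOS filamentation is blocked; test concentration not given here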
[17] = small-molecule microarray binders of probe aLefty2, primary screen, biochemical, biotinylated probe, 635/667 nm fluorescence (AID 1094); conditions: higher = more signal;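 further: score merges spot fluorescence near 667 nm with spot signal-to-noise ratio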
[18] = test system: Noggin (protein binding on small-molecule microarray); experiment: Noggin binders on small-molecule microarray, primary screen, biochemical, 635/667 nm fluorescence (AID 1095); conditions: 635 nm fluorescence, higher = more signal;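 further: score merges 667 nm feature fluorescence with signal to noise over triplicate slides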
[19] = target: Neurogenic locus notch homolog protein 3 (Homo sapiens) (UniProt Q9UM47); experiment: NOTCH3 binders on small-molecule microarray, primary screen, biochemical, 635/667 nm fluorescence (AID 1096); conditions: NOTCH3 binding, 635 nm fluorescence, higher = more signal
[20] = small-molecule microarray binders of probe aEGFR, primary screen, biochemical, biotinylated probe, 635/667 nm fluorescence (AID 1097); conditions: higher = more signal;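 further: probe is a biotinylated anti-EGFR antibody binding compounds printed on slides; score combines fluorescence near 667 nm and signal to noise of each spot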

Pro-neuregulin-1, membrane-bound isoform (Homo sapiens), sequence (Q02297 whole entry, looked up, the tested form may be a part, canonical isoform): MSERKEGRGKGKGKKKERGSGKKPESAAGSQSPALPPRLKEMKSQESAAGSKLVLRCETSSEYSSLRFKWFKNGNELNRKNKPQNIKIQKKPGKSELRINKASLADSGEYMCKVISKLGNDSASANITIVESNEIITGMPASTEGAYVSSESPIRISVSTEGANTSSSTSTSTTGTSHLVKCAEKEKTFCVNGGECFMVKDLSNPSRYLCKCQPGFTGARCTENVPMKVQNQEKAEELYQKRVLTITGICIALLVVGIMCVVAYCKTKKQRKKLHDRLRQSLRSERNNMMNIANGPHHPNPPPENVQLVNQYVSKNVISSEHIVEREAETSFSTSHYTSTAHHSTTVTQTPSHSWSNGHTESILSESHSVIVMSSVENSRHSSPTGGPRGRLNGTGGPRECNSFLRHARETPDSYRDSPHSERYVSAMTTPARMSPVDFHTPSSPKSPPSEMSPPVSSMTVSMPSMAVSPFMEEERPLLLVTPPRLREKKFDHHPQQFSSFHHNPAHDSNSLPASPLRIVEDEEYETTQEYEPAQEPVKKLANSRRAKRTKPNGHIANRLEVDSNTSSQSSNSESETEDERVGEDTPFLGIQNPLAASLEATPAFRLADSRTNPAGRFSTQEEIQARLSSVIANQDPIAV
Neurogenic locus notch homolog protein 3 (Homo sapiens), sequence (Q9UM47 whole entry, looked up): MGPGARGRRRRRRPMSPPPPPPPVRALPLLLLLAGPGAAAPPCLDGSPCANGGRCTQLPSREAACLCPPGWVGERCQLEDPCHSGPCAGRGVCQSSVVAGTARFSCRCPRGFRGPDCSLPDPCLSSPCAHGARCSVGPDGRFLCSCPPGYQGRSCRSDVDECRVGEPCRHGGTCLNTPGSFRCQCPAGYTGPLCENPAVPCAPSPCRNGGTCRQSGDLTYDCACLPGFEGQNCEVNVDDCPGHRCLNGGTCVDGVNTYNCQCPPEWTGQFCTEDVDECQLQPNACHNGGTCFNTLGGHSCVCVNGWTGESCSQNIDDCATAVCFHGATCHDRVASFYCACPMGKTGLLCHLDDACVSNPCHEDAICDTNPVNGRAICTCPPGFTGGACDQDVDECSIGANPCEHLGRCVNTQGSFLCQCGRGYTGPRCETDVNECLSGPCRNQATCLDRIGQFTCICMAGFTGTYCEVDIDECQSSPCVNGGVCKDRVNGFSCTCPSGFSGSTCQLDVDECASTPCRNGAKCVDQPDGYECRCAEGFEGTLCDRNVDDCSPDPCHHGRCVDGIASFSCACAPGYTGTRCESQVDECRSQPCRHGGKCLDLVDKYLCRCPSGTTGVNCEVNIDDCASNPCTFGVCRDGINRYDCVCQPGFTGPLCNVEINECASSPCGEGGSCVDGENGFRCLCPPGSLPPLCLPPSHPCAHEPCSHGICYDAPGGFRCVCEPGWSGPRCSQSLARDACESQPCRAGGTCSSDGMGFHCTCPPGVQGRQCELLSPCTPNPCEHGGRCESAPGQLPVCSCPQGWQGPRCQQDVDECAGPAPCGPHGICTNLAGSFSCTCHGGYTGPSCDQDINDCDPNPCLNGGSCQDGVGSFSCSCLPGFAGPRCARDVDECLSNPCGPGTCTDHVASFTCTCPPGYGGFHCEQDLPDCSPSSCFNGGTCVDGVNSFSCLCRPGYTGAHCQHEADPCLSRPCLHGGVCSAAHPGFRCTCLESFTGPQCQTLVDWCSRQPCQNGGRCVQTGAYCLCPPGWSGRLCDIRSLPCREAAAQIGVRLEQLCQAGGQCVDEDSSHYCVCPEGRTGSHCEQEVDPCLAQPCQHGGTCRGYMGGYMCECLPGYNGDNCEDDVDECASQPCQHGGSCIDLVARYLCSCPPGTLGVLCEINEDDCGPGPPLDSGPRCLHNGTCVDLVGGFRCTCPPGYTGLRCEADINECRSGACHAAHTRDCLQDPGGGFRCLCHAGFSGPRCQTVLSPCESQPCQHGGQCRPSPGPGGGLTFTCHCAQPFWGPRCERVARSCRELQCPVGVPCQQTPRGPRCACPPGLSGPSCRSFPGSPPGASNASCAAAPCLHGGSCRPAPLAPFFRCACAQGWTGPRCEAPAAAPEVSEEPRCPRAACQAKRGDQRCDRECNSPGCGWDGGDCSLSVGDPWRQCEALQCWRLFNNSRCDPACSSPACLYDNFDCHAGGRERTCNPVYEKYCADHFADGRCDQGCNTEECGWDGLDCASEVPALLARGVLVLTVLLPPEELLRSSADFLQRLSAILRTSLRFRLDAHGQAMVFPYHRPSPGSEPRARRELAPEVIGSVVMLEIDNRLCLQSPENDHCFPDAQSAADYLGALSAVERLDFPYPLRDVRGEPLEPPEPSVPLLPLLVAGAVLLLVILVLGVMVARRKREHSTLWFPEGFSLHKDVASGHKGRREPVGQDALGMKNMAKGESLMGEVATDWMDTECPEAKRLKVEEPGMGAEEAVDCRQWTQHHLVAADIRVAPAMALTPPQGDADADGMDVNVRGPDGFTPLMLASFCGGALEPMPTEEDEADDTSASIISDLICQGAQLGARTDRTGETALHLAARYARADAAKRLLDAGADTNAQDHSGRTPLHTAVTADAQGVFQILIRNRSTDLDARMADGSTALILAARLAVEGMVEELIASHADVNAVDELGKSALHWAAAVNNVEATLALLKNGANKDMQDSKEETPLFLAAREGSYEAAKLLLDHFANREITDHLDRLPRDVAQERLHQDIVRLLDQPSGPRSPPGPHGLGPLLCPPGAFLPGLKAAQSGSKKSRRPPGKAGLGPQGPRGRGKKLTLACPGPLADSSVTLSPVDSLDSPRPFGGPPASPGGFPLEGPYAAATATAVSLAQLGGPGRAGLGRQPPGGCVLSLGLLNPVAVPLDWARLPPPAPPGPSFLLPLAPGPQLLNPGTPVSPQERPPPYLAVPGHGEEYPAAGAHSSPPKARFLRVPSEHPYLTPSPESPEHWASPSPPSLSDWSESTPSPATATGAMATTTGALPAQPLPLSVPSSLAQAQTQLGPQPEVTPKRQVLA
Torsin-1A-interacting protein 2 (Homo sapiens), sequence (Q8NFQ8 whole entry, looked up): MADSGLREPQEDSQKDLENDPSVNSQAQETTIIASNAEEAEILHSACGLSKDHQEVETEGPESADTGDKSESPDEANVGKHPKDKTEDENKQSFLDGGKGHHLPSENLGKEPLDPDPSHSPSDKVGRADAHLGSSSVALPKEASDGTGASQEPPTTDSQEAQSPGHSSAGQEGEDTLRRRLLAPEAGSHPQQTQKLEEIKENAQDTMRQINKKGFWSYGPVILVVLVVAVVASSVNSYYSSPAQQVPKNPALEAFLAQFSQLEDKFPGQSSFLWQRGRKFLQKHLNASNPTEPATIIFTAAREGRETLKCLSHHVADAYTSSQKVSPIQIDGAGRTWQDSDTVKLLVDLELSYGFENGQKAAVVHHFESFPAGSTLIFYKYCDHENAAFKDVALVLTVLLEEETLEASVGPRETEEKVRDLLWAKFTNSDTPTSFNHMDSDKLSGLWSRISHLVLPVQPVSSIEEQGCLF

| Compound | composite z-score [1] | composite z-score [2] | composite z-score [3] | composite z-score [4] | composite z-score [5] | composite z-score [6] | composite z-score [7] | z-score [8] | composite z-score [9] | composite z-score [10] | composite z-score [11] | z-score [12] | z-score [13] | z-score [14] | composite z-score [15] | z-score [16] | composite z-score [17] | composite z-score [18] | composite z-score [19] | composite z-score [20] |
| --- | --- | --- | --- | --- | --- | --- | --- | --- | --- | --- | --- | --- | --- | --- | --- | --- | --- | --- | --- | --- |
| C=C(CCCC)C(=O)CC[C@@H](OC(=O)c1cccnc1)c1ccc(CO)o1 | -0.45 | 0.0802 | -0.008 | 0.601 | 0.88 | 1.05 | 1.07 | -0.434 (inactive) | 0.391 | 0.122 | 1.55 | 0.544 (inactive) | 0.115 (inactive) | 0.275 (inactive) | 1.45 | -0.211 (inactive) | -0.105 | 1.61 | 1.12 | 0.021 |
| COCCOC(=O)N1C(=O)[C@@]2(c3cc(C#Cc4ccc(OC)cc4)ccc31)[C@H](C(=O)N1CCCCCCC1)[C@H]1C(=O)O[C@H](c3ccccc3)[C@H](c3ccccc3)N1[C@@H]2c1ccc(OCCO)cc1 | 2.85 | 1.49 | 0.233 | 0.662 | 0.845 | 1.01 | 0.972 | -0.738 (inactive) | 2.43 | 3.2 | 1.55 | -0.821 (inactive) | 0.0405 (inactive) | 3.27 (inactive) | 2.29 | 2.36 (inactive) | 1.59 | 2.1 | 1.01 | 0.4 |
| CCCC=C(CCC)[C@@H](NS(=O)(=O)c1cccs1)c1ccc(C(=O)OC)cc1 | 0.002 | -0.0193 | 0.0969 | 0.646 | 1.53 | 1.94 | 1.18 | -3.86 (inactive) | 0.969 | 0.398 | 0.946 | 0.212 (inactive) | -1.19 (inactive) | 0.602 (inactive) | 3.43 | -0.0839 (inactive) | -0.0375 | -0.213 | 0.882 | -0.11 |
| C=CCNC(=O)[C@@H]1[C@H]2C(=O)O[C@H](c3ccccc3)[C@H](c3ccccc3)N2[C@H](c2ccc(OCCO)cc2)[C@@]12C(=O)Nc1ccc(C#CCCO)cc12 | 0.604 | 0.727 | 0.162 | 0.944 | 1.05 | 0.853 | 1.25 | 0.806 (inactive) | 0.804 | -0.138 | 1.52 | 0.85 (inactive) | 0.975 (inactive) | 3.39 (inactive) | 3.29 | -0.207 (inactive) | 0.501 | 1.36 | 1.12 | 0.692 |
| O=C1OCCC/C=C\[C@H]2OC34C=CCN(Cn5nnc6ccccc65)C(=O)[C@H]3N(CCO)C(=O)[C@@H]4C12 (stereo not given in full) | -0.335 | -1.46 | -0.206 | 0.0278 | -0.918 | 1.21 | 1.16 | 0.356 (inactive) | -0.486 | 0.382 | -0.614 | 0.744 (inactive) | -0.0999 (inactive) | -0.277 (inactive) | 1.41 | 2.83 (inactive) | 0.478 | -0.708 | -0.571 | -0.0015 |
| CCN(CC)c1ccc(N2CC=CC34O[C@@H]5/C=C\CCC(C)OC(=O)C5[C@H]3C(=O)N(C(CO)C(C)C)[C@@H]4C2=O)cc1 (stereo not given in full) | 0.165 | -0.892 | -0.0316 | -0.551 | -0.455 | 0.12 | 1.49 | 0.225 (inactive) | -0.344 | 1.01 | 0.746 | -1.28 (inactive) | -0.892 (inactive) | -0.924 (inactive) | 3.28 | 0.41 (inactive) | -0.17 | -0.995 | -0.0778 | -0.13 |
| COCCOC(=O)N1C(=O)[C@@]2(c3cc(C#CC4(O)CCCCCC4)ccc31)[C@H](c1ccc(O)cc1)N1[C@H](c3ccccc3)[C@H](c3ccccc3)OC(=O)[C@H]1[C@@H]2C(=O)Nc1nc2ccccc2s1 | 1.87 | 0.186 | -0.045 | 0.769 | 1.15 | 1.15 | 1.02 | 1.41 (inactive) | 2.31 | 0.468 | 1.35 | 0.861 (inactive) | -0.0153 (inactive) | 0.383 (inactive) | 3.08 | -0.369 (inactive) | 1.04 | 1.59 | 1.1 | 0.292 |
| COC(=O)[C@@]1(Cc2ccc(F)cc2)[C@H]2c3cc(C(=O)N4CCCC4)n(Cc4cc(C)n(C)n4)c3C[C@H]2CN1C(=O)c1ccccc1 | 1.08 | 0.276 | 0.188 | 0.741 | 1.63 | 2.3 | 1.19 | 0.23 (inactive) | 0.939 | 0.28 | 0.364 | -0.408 (inactive) | -0.292 (inactive) | 1.2 (inactive) | 3.75 | 0.234 (inactive) | 0.555 | -0.678 | 0.769 | 0.209 |
| COc1ccc([Si](C)(C)[C@@H]2[C@@H](CCO)O[C@]3(C(=O)N(Cc4ccc(N5C(=O)COc6ccccc65)cc4)c4ccccc43)[C@H]2C)cc1 | -0.0069 | 0.408 | -0.0474 | 1.24 | 1.18 | 1.01 | 1.17 | -2.74 (inactive) | 0.288 | 0.0373 | 1.5 | 3.6 (inactive) | -0.0953 (inactive) | 35.7 (active) | 2.44 | 0.49 (inactive) | -0.0375 | 1.17 | 0.767 | 0.0192 |
